# Laboratory results published in article PMC7883291.
# Key:
# Assay in all cases: cross-link between two proteins; cross-linking mass spectrometry
# [1] = target: Cytochrome b-c1 complex subunit 2, mitochondrial (UniProt P23004)
# [2] = target: NADH dehydrogenase [ubiquinone] 1 alpha subcomplex subunit 1 (UniProt Q02377)
# [3] = target: NADH dehydrogenase [ubiquinone] 1 alpha subcomplex subunit 13 (UniProt Q95KV7)
# [4] = target: NADH dehydrogenase [ubiquinone] 1 alpha subcomplex subunit 7 (UniProt Q05752)
# [5] = target: NADH dehydrogenase [ubiquinone] 1 beta subcomplex subunit 11, mitochondrial (UniProt Q8HXG5)
# [6] = target: NADH dehydrogenase [ubiquinone] 1 beta subcomplex subunit 4 (UniProt P48305)
# [7] = target: NADH dehydrogenase [ubiquinone] iron-sulfur protein 4, mitochondrial (UniProt Q02375)
# NADH dehydrogenase [ubiquinone] iron-sulfur protein 4, mitochondrial, sequence (Q02375 whole entry): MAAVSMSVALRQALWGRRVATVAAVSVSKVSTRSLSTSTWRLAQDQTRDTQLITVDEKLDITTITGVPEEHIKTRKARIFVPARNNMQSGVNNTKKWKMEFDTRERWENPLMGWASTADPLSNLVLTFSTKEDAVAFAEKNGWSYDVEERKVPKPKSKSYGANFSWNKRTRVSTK
# NADH dehydrogenase [ubiquinone] 1 beta subcomplex subunit 11, mitochondrial, sequence (Q8HXG5 whole entry, one chain of several): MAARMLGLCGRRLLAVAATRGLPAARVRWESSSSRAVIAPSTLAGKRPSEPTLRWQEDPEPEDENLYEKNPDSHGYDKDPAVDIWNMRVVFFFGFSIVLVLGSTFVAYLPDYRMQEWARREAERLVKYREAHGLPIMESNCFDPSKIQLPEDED
# Cytochrome b-c1 complex subunit 2, mitochondrial, sequence (P23004 whole entry, one chain of several): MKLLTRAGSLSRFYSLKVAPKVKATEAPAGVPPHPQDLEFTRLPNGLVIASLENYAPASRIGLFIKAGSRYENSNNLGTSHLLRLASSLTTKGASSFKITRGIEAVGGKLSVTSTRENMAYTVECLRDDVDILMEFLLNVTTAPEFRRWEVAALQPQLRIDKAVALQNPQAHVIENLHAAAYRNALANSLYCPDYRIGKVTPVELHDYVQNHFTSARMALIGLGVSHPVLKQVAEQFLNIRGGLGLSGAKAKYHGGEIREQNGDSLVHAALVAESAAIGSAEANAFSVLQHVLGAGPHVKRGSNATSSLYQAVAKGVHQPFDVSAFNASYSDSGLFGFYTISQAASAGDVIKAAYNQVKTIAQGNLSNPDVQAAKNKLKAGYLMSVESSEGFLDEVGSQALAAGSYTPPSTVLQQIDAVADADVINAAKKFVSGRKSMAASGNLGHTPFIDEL
# NADH dehydrogenase [ubiquinone] 1 alpha subcomplex subunit 13, sequence (Q95KV7 whole entry, one chain of several): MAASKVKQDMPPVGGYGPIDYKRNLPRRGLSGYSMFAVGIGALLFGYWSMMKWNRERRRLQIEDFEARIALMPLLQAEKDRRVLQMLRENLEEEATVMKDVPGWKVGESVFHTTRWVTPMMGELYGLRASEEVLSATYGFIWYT
# NADH dehydrogenase [ubiquinone] 1 alpha subcomplex subunit 1, sequence (Q02377 whole entry, one chain of several): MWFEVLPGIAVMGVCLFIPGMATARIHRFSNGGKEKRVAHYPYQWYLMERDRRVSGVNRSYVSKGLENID
# NADH dehydrogenase [ubiquinone] 1 alpha subcomplex subunit 6, Q02366, sequence (Q02366 whole entry, one chain of several): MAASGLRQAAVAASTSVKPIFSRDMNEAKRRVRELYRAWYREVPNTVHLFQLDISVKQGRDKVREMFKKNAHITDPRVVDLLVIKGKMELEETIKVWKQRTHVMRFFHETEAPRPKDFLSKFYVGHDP
# NADH dehydrogenase [ubiquinone] 1 alpha subcomplex subunit 7, sequence (Q05752 whole entry, one chain of several): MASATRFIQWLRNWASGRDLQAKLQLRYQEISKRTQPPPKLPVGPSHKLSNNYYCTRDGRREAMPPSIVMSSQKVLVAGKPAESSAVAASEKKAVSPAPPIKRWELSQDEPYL
# NADH dehydrogenase [ubiquinone] 1 beta subcomplex subunit 4, sequence (P48305 whole entry, one chain of several): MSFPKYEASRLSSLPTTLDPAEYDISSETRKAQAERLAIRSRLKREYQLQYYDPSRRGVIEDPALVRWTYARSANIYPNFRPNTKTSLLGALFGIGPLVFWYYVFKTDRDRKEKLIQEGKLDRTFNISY
substance,measurement,setting,value
"Cytochrome c1, heme protein, mitochondrial, P00125",listed as a hit,[1],yes
"Cytochrome b-c1 complex subunit 7, P00129",listed as a hit,[1],yes
"NADH dehydrogenase [ubiquinone] 1 alpha subcomplex subunit 8, P42029",listed as a hit,[2],yes
"NADH dehydrogenase [ubiquinone] iron-sulfur protein 5, Q02379",listed as a hit,[3],yes
"NADH dehydrogenase [ubiquinone] 1 alpha subcomplex subunit 5, P23935",listed as a hit,[4],yes
"NADH dehydrogenase [ubiquinone] 1 beta subcomplex subunit 8, mitochondrial, Q02372",listed as a hit,[5],yes
"NADH dehydrogenase [ubiquinone] 1 beta subcomplex subunit 9, Q02369",listed as a hit,[5],yes
"Cytochrome b-c1 complex subunit 1, mitochondrial, P31800",listed as a hit,[6],yes
"NADH dehydrogenase [ubiquinone] iron-sulfur protein 3, mitochondrial, P23709",listed as a hit,[7],yes
"NADH dehydrogenase [ubiquinone] 1 alpha subcomplex subunit 6, Q02366",listed as a hit,[7],yes
